Laboratory results from PubChem BioAssay (NCATS).
Results filed as inconclusive are left out. A number with no mark means an inactive call. The source made the active and inactive calls. The call rests on the fitted dose curve; in most records, active means well fitted inhibition curve with a large enough effect; inconclusive means small, poorly fitted or top-dose-only effect; inactive means no such curve, though single readings can be large or run the other way.

These compounds were tested against Aldehyde dehydrogenase 1A1 (Homo sapiens) (UniProt P00352) (assay: qHTS for Inhibitors of the Aldehyde Dehydrogenase Family (ALDH1A1) Confirmatory screens (AID 2061316; further: nearly all actives have a fitted effect of over 65% in size)). Conditions: ALDH inhibition qHTS; series mostly up to 47.3 µM; activity change, negative = inhibition: at the top concentration.
On the % scale 0 is the no-effect control and ±100 the full control effect; potency means the concentration at half of the fitted maximal effect.

Row | Compound | activity change, negative = inhibition | Potency | outcome
1 | N#CN1CCC(NS(=O)(=O)c2ccc(C(F)(F)F)cc2)CC1 | -0.167% | – | –
2 | CN(C)c1cccc(-c2cnc(N3CCC(C(N)=O)CC3)nc2)c1 | – | 11.3 µM (active) | –
3 | Cc1ccc(NS(=O)(=O)c2cc3c(cc2N2CCC2)NC(=O)CC3)cc1C | – | 11.3 µM (active) | –
4 | Cc1ccc(CNc2ccc(N3CCNCC3)cc2)cc1 | – | 11.3 µM (active) | –
5 | Oc1ccc(CNc2cc(Cl)ccn2)c2cccnc12 | – | 8.96 µM (active) | –
6 | C/C=C/c1ccc2oc(-c3ccc(O)c(OC)c3)c(C)c2c1 | – | 17.9 µM (active) | –
7 | O=C(C(NS(=O)(=O)c1ccc2[nH]c(=O)ccc2c1)c1cccc(C(F)(F)F)c1)N(Cc1ccco1)Cc1cccs1 (stereo not given) | -24.5% | – | –
8 | O=C(O)c1ccc(O)c2ncc(NC3CCNC3)cc12 (stereo not given) | 2.19% | – | –
9 | CC(=O)N1CCN(c2ccc(NCc3cccc(C)c3)cc2)CC1 | – | 12.7 µM (active) | –
10 | N[C@@H]1CCN(c2cnc3c(O)ccc(C(=O)O)c3c2)C1 | -8.46% | – | –
11 | C=CCNc1nnc(-c2cccc3ccccc23)o1 | – | 7.98 µM (active) | –
12 | CC(C)(C)OC(=O)N1CCN(c2ccc(NCc3occc3-c3ccc(C#N)cc3)cc2)CC1 | – | 11.3 µM (active) | –
13 | c1c[nH]c(C2CCN(c3ncc(-c4ccc5c(c4)OCCCO5)s3)CC2)n1 | – | 1.79 µM (active) | –
14 | CC(=O)N1CCN(c2ccc(NCc3ccccc3)cc2)CC1 | – | 10.1 µM (active) | –
15 | COc1ccc(-c2ccc(=O)n(CC(=O)NCCc3ccccc3)n2)cc1 | -26.9% | – | –
16 | COc1ccc(CNc2ccc(S(=O)(=O)Nc3nccs3)cc2)cc1O | – | 7.12 µM (active) | –
17 | Oc1cc(NCc2ccc(F)cc2)cc2cccnc12 | – | 7.12 µM (active) | –
18 | Nc1cccc(CNc2ccc(S(=O)(=O)Nc3nccs3)cc2)c1O | – | 11.3 µM (active) | –
19 | COc1ccc(Nc2cc(O)c3ncccc3c2)cc1 | -1.34% | – | –
20 | O=C1CCCC2=C1C1(CCC1)N=C(Nc1nc3ccccc3o1)N2 | – | – | inactive
